Assay outcomes deposited in PubChem BioAssay by National Center for Advancing Translational Sciences (NCATS).
Only a selection was taken, and hits are over-represented in it overall.
TDP-43 rescue: rescues yeast from TDP-43 toxicity; Potency, µM (doses to about 46.1 µM), most hits filed as activators; yeast TDP-43 toxicity rescue, BacTiter-Glo growth, 24 h; AID 1347073; 45,000 tested, 0.45% active; active = well fitted activation curve with a large enough effect; also: nearly all actives have a fitted effect of over 55% in size
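TDP-43-expressing yeast, pregrown in raffinose, seeded at OD600 0.02 in galactose medium with compound for 24 hr at 30 deg C. Growth read by BacTiter-Glo luminescence, so rescue of toxicity appears as activation.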
A number is an active result; 0 = inactive.

SMILES	TDP-43 rescue
O=C1CC(N2CCN(c3ccccc3)CC2)C(=O)N1Cc1ccc(Cl)cc1 (centres undefined)	0
O=C(NC(=S)Nc1cccc2cc(O)ccc12)c1ccccc1Br	16µM
Cc1sc(NC(=O)c2ccco2)nc1-c1ccccc1	13µM
CCCNC(=O)C1(C)CCCN(Cc2ccccc2N(C)C)C1 (centres undefined)	0
CN(C)c1ccc(C(=O)c2ccccc2C(=O)O)cc1[N+](=O)[O-]	0
O=[N+]([O-])c1cc(S(=O)(=O)O)cc([N+](=O)[O-])c1NN(c1ccccc1)c1ccccc1	0
Cc1ccccc1Nc1nnc(SCC(=O)NCc2cccs2)s1	0
Cc1csc(NC(=O)c2cc3c(C)nn(Cc4ccccc4Cl)c3s2)n1	0
Cc1c(C(=O)O)oc2c1-c1nn(Cc3ccccc3Cl)cc1CC2	11.2µM
Oc1ccc(N2CCN(c3ccnc4cc(Cl)ccc34)CC2)cc1	0
COc1ccccc1-c1cnc(C(O)c2cc(C)ccc2C)[nH]1 (centres undefined)	0
Cc1ccc(CSc2nnc(-c3ccco3)o2)cc1	13µM
CCn1c(SCC(=O)N/N=C/c2c[nH]c3ccccc23)nnc1-c1ccc(Cl)cc1	0
O=[N+]([O-])c1ccccc1CNc1ccc(F)c(Cl)c1	15.8µM
O=C(Nc1ccc(N2CCCC2)cc1)c1cccc(-c2cc3ccccc3oc2=O)c1	22.4µM
O=C(COC(=O)/C=C/c1ccccc1Cl)NCC1CCCO1 (centres undefined)	0
Cc1ccc(S(=O)(=O)N2CCCC2C(=O)Nc2ccc(Br)cc2)cc1 (centres undefined)	12.6µM
CC(NC(=O)OCc1ccccc1)C(=O)Oc1cc2oc(=O)cc(-c3ccccc3)c2cc1Cl (centres undefined)	4.5µM
O=C(Nc1ccc(C(=O)O)cc1)/C(=C/c1ccc2c(c1)OCO2)NC(=O)c1cccc(Br)c1	0
CCOc1ccccc1C(=O)Nc1cc(-c2nc3cccnc3s2)ccc1C	0
Cc1cc(Cl)ccc1NC(=O)Cn1nc(C)c2c(C)n(-c3ccccc3)nc2c1=O	0
S=c1[nH]cnc2scc(-c3ccc(Br)cc3)c12	0
CC(C)c1cc(C(=O)NCc2ccc(F)cc2)no1	0
Cc1cccc(N2CCN(C(=O)/C=C/c3cccs3)CC2)c1C	14µM
COc1ccc(-n2nnnc2SCC(=O)Nc2c(C)n[nH]c2C)cc1	0
SMILES	TDP-43 rescue
O=C(COC(=O)CSc1ccc2ccccc2c1Br)NC1CC1	22µM
CCOC(=O)C(NCc1ccc(OC)cc1)(NC(C)=O)C(F)(F)F (centres undefined)	0
O=C(COC(=O)c1n[nH]c2ccccc12)Nc1ccccc1F	0
COc1cccc2c1O/C(=N\O)C(C(=O)Nc1cccc(C)c1C)C2 (centres undefined)	0
CCSc1ncc(Cl)c(C(=O)Nc2c(C(=O)Nc3ccccc3)oc3ccccc23)n1	0
Cc1cc(F)ccc1NCc1ccccc1[N+](=O)[O-]	0
O=C(Nc1ccccc1Cl)C1C2CCCCC21 (centres undefined)	0
O=C(NC(=S)NNC(=O)c1ccccc1O)c1cccnc1	0
O=C(CNc1ccccc1N1CCCC1=O)Nc1cc(C(F)(F)F)ccc1-n1cncn1	0
O=C(NC(=S)Nc1ccc2c(c1)OCCO2)c1cccc(Br)c1	12.6µM
O=C(Nc1cccc(S(=O)(=O)Nc2ccc(Cl)cc2)c1)c1cc2c(s1)CCCC2	0
C#CCOc1c(Br)cc(/C=C2/C(=O)ON=C2C)cc1OC	0
Cc1cc(/C=N/NC(N)=S)c(O)c(/C=N/NC(N)=S)c1	0
Fc1ccccc1-n1ncc2c1ncn1nc(-c3ccccc3Cl)nc21	0
Cc1ccc(C)c(Cn2c(=O)n(CCCCCC(=O)NCc3ccc4c(c3)OCO4)c(=O)c3sccc32)c1	0
CN(C)CCCNc1cc(C(C)(C)C)nc2c(-c3ccccc3)cnn12	0
c1cnc2c(-c3ccc4nccn4c3)cccc2c1	0
COc1ccc(OCC(=O)NCc2nc(-c3ccccc3)no2)cc1	0
COc1cc(Cl)c(C)cc1NC(=O)C1CCN(c2nc3ccccc3n3cccc23)CC1	0
O=C(NS(=O)(=O)Oc1ccccc1F)OC[C@@H]1CCCN2CCCCC12 (some centres undefined)	0
Cc1nc2ccccc2nc1OCC(=O)NCC(F)(F)F	0
COc1c(OC(C)=O)ccc(/C=C/c2ccc3cccc(OCc4ccccc4)c3n2)c1[N+](=O)[O-]	0
Cc1cccc(NC(=O)CSc2nnc(NC(=O)C3CC3)s2)c1C	0
CCCc1cc(NCc2ccccn2)n2nc(C)c(-c3ccccc3)c2n1	0
Cc1cccc(NC(=O)Cn2nnc(-c3nc(-c4ccncc4)no3)c2N)c1	0
Cc1c(OCC(N)=O)ccc2c(-c3ccccc3)cc(=O)oc12	0
COc1cccc(NC(=O)CC2C(=O)NC3CCCCC3N2C(=O)c2ccccc2)c1 (centres undefined)	0
COCCNC(=O)C1CCCN(C(=O)c2csc3ccccc23)CC1 (centres undefined)	0
O=C(CCCn1c(=O)c2sccc2n(Cc2cccc(Cl)c2)c1=O)NCc1ccc2c(c1)OCO2	0
